# Laboratory results from PubChem BioAssay (EPA / NIEHS).
# Inconclusive results are not listed. The source made the active and inactive calls. The calls were made as follows, unless noted: active = hit-call score of the fitted dose curve at least 0.9, where 1 is the maximum; inconclusive = response in the unintended direction; inactive = score below 0.9.
# Assays:
# [1] = tested on: Sodium/Iodide Symporter (NIS), SLC5A5 (gene 6528); test: CPHEA_Stoker_NIS_Inhibition_RAIU: CPHEA's Radioactive Iodide Uptake (RAIU) Assay for Sodium/Iodide Symporter (NIS) Inhibition, Stoker and Laws Labs (AID 2283841)
# Summary of the method: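 HEK293T cells stably expressing human NIS (hNIS-HEK293T-EPA) were exposed to test chemicals at 0.001–100uM (0.5% final DMSO) with 125I at a final 329pM in HBSS/10mM HEPES pH 7.4. After 2 hours at room temperature and ice-cold washes, intracellular 125I was counted as CPM and normalized to DMSO wells.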
# [2] = CPHEA_Stoker_NIS_Cytotoxicity: Cytotoxicity Assessment for CPHEA's Radioactive Iodide Uptake (RAIU) Assay for Sodium/Iodide Symporter (NIS) Inhibition, Stoker and Laws Labs (AID 2283897);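 as to AC50: active means loss of ATP signal versus DMSO meaning cytotoxicity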
# Summary of the method: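 hNIS-HEK293T-EPA human kidney cells were exposed for 2 hours at room temperature to test chemicals (0.001–100uM, 0.5% final DMSO) in HEPES-buffered HBSS, pH 7.4. Viability was read as ATP content by luciferase bioluminescence, loss of signal versus DMSO.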
# [3] = CEETOX_H295R_11DCORT_noMTC: CeeTox H295R High-throughput Steroidogenesis Assay for 11-Deoxycortisol (11DCORT), maximum tolerated concentration (MTC) filtered results only (AID 2283911; active = hit-call score of the fitted dose curve at least 0.9, where 1 is the maximum; inactive = score below 0.9); settings: actives raise or lower the signal
# Summary of the method: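 HPLC-MS/MS read-out of 11-deoxycortisol after MTBE extraction of H295R medium. Cells: forskolin 10 uM pre-stimulation 48 h, chemical 48 h, 0.1% DMSO final. Bidirectional fit vs DMSO baseline; no MTC filtering.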
# [4] = CEETOX_H295R_OHPREG_noMTC: CeeTox H295R High-throughput Steroidogenesis Assay for OH-Pregnenolone (OHPREG), maximum tolerated concentration (MTC) filtered results only (AID 2283912; active = hit-call score of the fitted dose curve at least 0.9, where 1 is the maximum; inactive = score below 0.9); settings: actives raise or lower the signal
# Summary of the method: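 Steroidogenesis in H295R cells (OECD 456, modified): after 48 h forskolin priming and 48 h chemical treatment, secreted 17alpha-hydroxypregnenolone is measured by HPLC-MS/MS. Activity is fitted in both directions against DMSO; concentrations are not filtered by MTT-based MTC.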
# [5] = CEETOX_H295R_OHPROG_noMTC: CeeTox H295R High-throughput Steroidogenesis Assay for OH-Progesterone (OHPROG), maximum tolerated concentration (MTC) filtered results only (AID 2283914; active = hit-call score of the fitted dose curve at least 0.9, where 1 is the maximum; inactive = score below 0.9); settings: actives raise or lower the signal
# Summary of the method: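 Forskolin 10 uM, 48 h prestim → test cmpd in DMSO (0.1% final), 48 h → medium MTBE extraction → LC-MS/MS quant of 17alpha-OH-progesterone. Bidirectional fit vs DMSO; no MTT-based MTC filtering.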
# [6] = CEETOX_H295R_ANDR_noMTC: CeeTox H295R High-throughput Steroidogenesis Assay for Androstenedione (ANDR), maximum tolerated concentration (MTC) filtered results only (AID 2283915; active = hit-call score of the fitted dose curve at least 0.9, where 1 is the maximum; inactive = score below 0.9); settings: actives raise or lower the signal
# Summary of the method: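 H295R cells, passage 10 or below, prestimulated 48 h with 10 uM forskolin, then exposed 48 h to chemical in 0.1% DMSO. Medium androstenedione extracted with MTBE, quantified by HPLC-MS/MS; concentrations not MTC-filtered; bidirectional fit versus DMSO.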
# [7] = CEETOX_H295R_CORTISOL_noMTC: CeeTox H295R High-throughput Steroidogenesis Assay for Cortisol, maximum tolerated concentration (MTC) filtered results only (AID 2283916; active = hit-call score of the fitted dose curve at least 0.9, where 1 is the maximum; inactive = score below 0.9); settings: actives raise or lower the signal
# Summary of the method: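 Cortisol secretion measured by LC-MS/MS after 48 h chemical treatment (final 0.1% DMSO) of forskolin-primed (10 uM, 48 h) H295R cells; gain or loss fitted relative to DMSO, without maximum-tolerated-concentration filtering.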
# [8] = CEETOX_H295R_CORTIC_noMTC: CeeTox H295R High-throughput Steroidogenesis Assay for Corticosterone (CORTIC), maximum tolerated concentration (MTC) filtered results only (AID 2283917; active = hit-call score of the fitted dose curve at least 0.9, where 1 is the maximum; inactive = score below 0.9); settings: actives raise or lower the signal
# Summary of the method: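 Following OECD 456 with minor changes, H295R cultures received 10 uM forskolin for 48 h, then test chemical at 0.1% DMSO for 48 h. Media steroids were extracted and measured by LC-MS/MS.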
# [9] = CEETOX_H295R_DOC_noMTC: CeeTox H295R High-throughput Steroidogenesis Assay for DOC, maximum tolerated concentration (MTC) filtered results only (AID 2283918; active = hit-call score of the fitted dose curve at least 0.9, where 1 is the maximum; inactive = score below 0.9); settings: actives raise or lower the signal
# Summary of the method: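 11-Deoxycorticosterone secreted by human adrenal H295R cells quantified by HPLC-MS/MS after 48 h chemical exposure (0.1% DMSO), following 48 h 10 uM forskolin prestimulation. Concentrations not filtered by MTT-derived MTC; bidirectional fitting.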
# [10] = CEETOX_H295R_ESTRADIOL_noMTC: CeeTox H295R High-throughput Steroidogenesis Assay for Estradiol, maximum tolerated concentration (MTC) filtered results only (AID 2283919; active = hit-call score of the fitted dose curve at least 0.9, where 1 is the maximum; inactive = score below 0.9); settings: actives raise or lower the signal
# Summary of the method: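 H295R human adrenal cells pre-stimulated 48 h with 10 uM forskolin, then exposed 48 h to chemical (0.1% DMSO final). Estradiol in medium measured by HPLC-MS/MS after MTBE extraction and dansyl derivatization; bidirectional fit versus DMSO, concentrations not MTT-filtered.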
# [11] = CEETOX_H295R_PROG_noMTC: CeeTox H295R High-throughput Steroidogenesis Assay for Progesterone (PROG), maximum tolerated concentration (MTC) filtered results only (AID 2283920; active = hit-call score of the fitted dose curve at least 0.9, where 1 is the maximum; inactive = score below 0.9); settings: actives raise or lower the signal
# Summary of the method: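 H295R cells; forskolin 10 uM x 48 h prestim; test cpd 48 h, 0.1% DMSO final; media progesterone via LC-MS/MS; bidirectional fit vs DMSO; no MTT-based MTC filter applied.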
# [12] = CEETOX_H295R_ESTRONE_noMTC: CeeTox H295R High-throughput Steroidogenesis Assay for Estrone, maximum tolerated concentration (MTC) filtered results only (AID 2283921; active = hit-call score of the fitted dose curve at least 0.9, where 1 is the maximum; inactive = score below 0.9); settings: actives raise or lower the signal
# Summary of the method: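 H295R cells prestimulated 48 h with 10 uM forskolin, then exposed 48 h to chemical in 0.1% DMSO; medium estrone measured by HPLC-MS/MS after MTBE extraction and dansyl derivatization, fitted bidirectionally versus DMSO without MTT-based MTC filtering.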
# [13] = CEETOX_H295R_TESTO_noMTC: CeeTox H295R High-throughput Steroidogenesis Assay for Testosterone (TESTO), maximum tolerated concentration (MTC) filtered results only (AID 2283924; active = hit-call score of the fitted dose curve at least 0.9, where 1 is the maximum; inactive = score below 0.9); settings: actives raise or lower the signal
# Summary of the method: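 H295R cells prestimulated 48 h with 10 uM forskolin, then exposed 48 h to chemicals in 0.1% DMSO final. Testosterone in medium quantified by MTBE extraction and HPLC-MS/MS; bidirectional fit versus DMSO, concentrations […] filtered by MTT-based maximum tolerated concentration.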
# PGR (gene 5241) [14] = target: PGR (gene 5241) (UniProt P06401); test: TOX21_PR_BLA_Followup_Agonist_ratio: Tox21 HEK293 Progesterone Receptor (PR) Agonism Beta-lactamase Follow-Up Assay, Ratio (AID 2283933)
# Sequence of PGR (gene 5241) (P06401 whole entry, looked up): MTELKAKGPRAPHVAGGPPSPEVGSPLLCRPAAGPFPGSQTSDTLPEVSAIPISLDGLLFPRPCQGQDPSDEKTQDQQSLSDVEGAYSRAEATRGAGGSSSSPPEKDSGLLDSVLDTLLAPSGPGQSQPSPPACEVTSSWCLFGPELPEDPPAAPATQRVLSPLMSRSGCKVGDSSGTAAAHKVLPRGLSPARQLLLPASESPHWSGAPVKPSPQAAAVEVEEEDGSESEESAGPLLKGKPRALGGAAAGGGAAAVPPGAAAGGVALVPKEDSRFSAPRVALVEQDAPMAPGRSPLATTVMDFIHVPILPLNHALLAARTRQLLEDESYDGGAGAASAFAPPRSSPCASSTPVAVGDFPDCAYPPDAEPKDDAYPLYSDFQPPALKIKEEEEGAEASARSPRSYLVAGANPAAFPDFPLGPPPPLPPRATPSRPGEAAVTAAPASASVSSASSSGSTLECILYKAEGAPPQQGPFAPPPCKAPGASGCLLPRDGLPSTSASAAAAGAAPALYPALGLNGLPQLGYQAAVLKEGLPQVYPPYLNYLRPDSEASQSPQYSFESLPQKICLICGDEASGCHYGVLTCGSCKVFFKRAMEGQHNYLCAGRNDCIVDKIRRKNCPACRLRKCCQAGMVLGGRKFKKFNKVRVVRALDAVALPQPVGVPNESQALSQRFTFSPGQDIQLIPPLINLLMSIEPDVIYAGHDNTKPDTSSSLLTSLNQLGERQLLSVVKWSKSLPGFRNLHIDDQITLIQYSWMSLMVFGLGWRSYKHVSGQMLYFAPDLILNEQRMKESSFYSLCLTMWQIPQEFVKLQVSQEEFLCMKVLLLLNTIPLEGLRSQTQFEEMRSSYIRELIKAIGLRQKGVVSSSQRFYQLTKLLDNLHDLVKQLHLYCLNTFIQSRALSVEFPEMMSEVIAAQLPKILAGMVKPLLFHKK
# Summary of the method: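 PR-UAS-bla HEK293T cells in medium with 2% charcoal-stripped FBS were dosed after 6 h plating and incubated 16 h at 37C. LiveBLAzer FRET substrate was added for 2 h at room temperature. Cleaved/uncleaved substrate ratio fitted against DMSO; CellTiter-Glo viability run in the same wells.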
# PGR (gene 5241) [15] = target: PGR (gene 5241) (UniProt P06401); test: TOX21_PR_BLA_Followup_Antagonist_ratio: Tox21 HEK293 Progesterone Receptor (PR) Antagonism Beta-lactamase Follow-Up Assay, Ratio (AID 2283934)
# Summary of the method: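 PR-UAS-bla HEK293T cells, 3,000/well in 2% charcoal-stripped FBS, given compound plus 1nM R5020 agonist for 16 hr at 37C. Beta-lactamase FRET substrate 2 hours, ratio cleaved/uncleaved fluorescence; viability by CellTiter-Glo in same wells.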
# [16] = TOX21_PR_BLA_Followup_Agonist_viability: Viability Assessment in the Tox21 HEK293 Progesterone Receptor (PR) Agonism Beta-lactamase Follow-Up Assay (AID 2283935);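 also: signal loss means lower viability so actives are cytotoxic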
# Summary of the method: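 PR-UAS-bla HEK293T cells in 2% charcoal-stripped FBS medium, plated 6 hr before compound addition, exposed 16 hr at 37C. Viability read by CellTiter-Glo ATP luminescence after 30 min at room temperature, in the same wells as the beta-lactamase readout.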
# [17] = TOX21_PR_BLA_Followup_Antagonist_viability: Viability Assessment in the Tox21 HEK293 Progesterone Receptor (PR) Antagonism Beta-lactamase Follow-Up Assay (AID 2283936);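 also: hits lower the luminescence signal meaning cytotoxicity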
# Summary of the method: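 PR-UAS-bla HEK293T cells (3,000/well, 2% charcoal-stripped FBS) given compound plus R5020 agonist, 16 h at 37C. CellTiter-Glo added after bla read, 30 min at room temperature; luminescence loss indicates cytotoxicity.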
# PGR (gene 5241) [18] = target: PGR (gene 5241) (UniProt P06401); test: TOX21_PR_LUC_Followup_Agonist: Tox21 HEK293 Progesterone Receptor (PR) Agonism Luciferase Follow-Up Assay (AID 2283937; active = hit-call score of the fitted dose curve at least 0.9, where 1 is the maximum; inactive = score below 0.9)
# Summary of the method: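 HEK293-PR-A-luc cells, conditioned 5 days in 10% charcoal-stripped FBS medium, seeded 3,000/well for 5 h, then compound-treated 16 h at 37C. ONE-Glo luminescence read after 30 min at room temperature; gain of signal versus DMSO.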
structure (smiles),measurement,setting,value
O=C1OC2(c3ccccc31)c1cc(Br)c(O)c(Br)c1Oc1c2cc(Br)c(O)c1Br,AC50,[1],14.1 µM (active)
same,outcome,[2],inactive
Cc1cc(CCN2CCN(c3nsc4ccccc34)CC2)cc2c1NC(=O)CC2(C)C,outcome,[1],inactive
same,AC50,[2],9.92 µM (active)
same,AC50,[3],11.2 µM (active)
same,outcome,[4],inactive
same,AC50,[5],0.756 µM (active)
same,outcome,[6],inactive
same,AC50,[7],10 µM (active)
same,AC50,[8],2.65 µM (active)
same,AC50,[9],7.31 µM (active)
same,AC50,[10],3.98 µM (active)
same,AC50,[11],0.584 µM (active)
same,AC50,[12],4.93 µM (active)
same,outcome,[13],inactive
CCCCCCCCCCCCc1ccccc1S(=O)(=O)O,outcome,[1],inactive
same,outcome,[2],inactive
c1ccc2c(c1)Cc1ccccc1-2,outcome,[1],inactive
same,outcome,[2],inactive
same,outcome,[3],inactive
same,outcome,[4],inactive
same,outcome,[5],inactive
same,outcome,[7],inactive
same,outcome,[8],inactive
same,outcome,[9],inactive
same,outcome,[10],inactive
same,outcome,[11],inactive
same,outcome,[12],inactive
CC[C@H](C)[C@@H](C(=O)O)n1sc2ccccc2c1=O,outcome,[1],inactive
same,outcome,[2],inactive
c1ccc2cc3c(ccc4ccccc43)cc2c1,AC50,[1],50 µM (active)
same,outcome,[2],inactive
same,outcome,PGR (gene 5241) [14],inactive
same,AC50,PGR (gene 5241) [15],21.8 µM (active)
same,outcome,[16],inactive
same,outcome,[17],inactive
same,outcome,PGR (gene 5241) [18],inactive
CC(=O)NC1(c2cccc(F)c2)CCN(CC[C@@]2(c3ccc(Cl)c(Cl)c3)CN(c3ccccc3)C(=O)CO2)CC1,outcome,[1],inactive
same,outcome,[2],inactive
O=C(O)c1ccccc1C(c1ccc(O)cc1)c1ccc(O)cc1,outcome,[1],inactive
same,outcome,[2],inactive
FC(F)(I)C(F)(F)C(F)(F)C(F)(F)C(F)(F)C(F)(F)I,AC50,[1],5.79 µM (active)
